According to PubChem BioAssay AID493083 (Broad Institute, 2011):
Hit rate of the full screen: of about 2,400 compounds, about 95 (4%) were called active. About 3% were inconclusive and are not listed.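 How the source made its calls: active means compounds lowering signal whose fitted AC50 is at most ten times the top tested dose; inconclusive means flat fit with moderate inhibition, or poor curve fit; inactive means the rest.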 A selection follows. Entries with a potency or affinity are not part of this list.

Experiment: decrease of heat-induced HSF-1 GFP reporter, dose response, NIH3T3 R4 cells, GFP/RFP, cherry-pick, set 3 (AID 493083);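 further: 0% = neutral control wells and -100% = didemnin B positive control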
Details: NIH3T3 R4 HSF-1 GFP reporter, heat shock, 48 h; series mostly up to 19.5 µM; activity change, negative = inhibition: at the top concentration

Activity change, negative = inhibition, inactive:
CCC(C(=O)OCC(=O)Nc1cc(Cl)ccc1Cl)c1ccccc1 (stereo not given) -0.627%
O=C(O)c1cccc(Nc2ccnc(Nc3cccc(C(=O)O)c3)n2)c1 -5.94%
Cc1cc(Nc2cccc(Cl)c2)nc(-c2ccccc2O)n1 2.12%
CC(=O)NC(=S)Nc1cccc(S(=O)(=O)NC2=NCCC2)c1 -1.24%
Cn1c(=O)c2ncn(CC(=O)Nc3ccc4c5c(cccc35)CC4)c2n(C)c1=O 29.5%
COc1ccc(OCCN2C(=O)c3ccccc3C2=O)cc1 -7.76%
CCN(CC)C(=O)CN1C(=O)/C(=C/c2ccccc2)SC1=S 6.39%
CC(C)N1CCC(N2CCN(C3CCCC3)CC2CCO)CC1 (stereo not given) -0.505%
CC(CCc1ccccc1)NC(=O)CCNS(=O)(=O)c1ccccc1 (stereo not given) 1.85%
CCCC(C)NS(=O)(=O)c1ccccc1 (stereo not given) -1.47%
Cc1ccc(-c2nnn(CC(=O)N(Cc3cccs3)C(C(=O)NC3CCCC3)c3ccncc3)n2)cc1 (stereo not given) 20.9%
CCCN(CCC)S(=O)(=O)c1ccc(NC(=O)c2cc(C(=O)OC)cc([N+](=O)[O-])c2)cc1 8.28%
NC(=O)CC(NC(=O)Cc1ccc(Cl)cc1)c1ccc(NC2CCCCCC2)c([N+](=O)[O-])c1 (stereo not given) -4.13%
Cc1cc(C)cc(SCc2noc(C(=O)NCc3ccccc3)c2C(=O)NCc2ccccc2)c1 -2.26%
O=[N+]([O-])c1ccccc1CCc1cnc(Cl)s1 -12.9%
O=C(CNC(=O)C1CCCCC1)NC1=NCCS1 -0.457%
CC(C)(C)N1[C@@H](CC(=O)O)c2cc(C(F)(F)F)ccc2S1(=O)=O 1.39%
Cc1cc(C)n(-c2ccc(NC(=O)C3CCCCN3C(=O)c3ccoc3C)cc2)n1 (stereo not given) 7.41%
COc1ccc(C(C(=O)NC2CCCCC2)N(C(=O)CCl)c2cccc(Cl)c2)cc1 (stereo not given) 122%
COc1ccc(C(C)NC(=S)NC2CCCCC2)cc1OC (stereo not given) 3.12%
O=C1N=C(N2CCCC2)S/C1=C\C=C\c1ccccc1 7.74%
Cc1nn2c(CN(C(=O)CN3CCOCC3)c3ccccc3)nnc2c2ccccc12 -1.66%
O=C(CCCCn1c(=O)[nH]c2ccsc2c1=O)NCc1cccnc1 0.446%
CCCC(=O)Nc1cccc(NC(=O)c2cccc([N+](=O)[O-])c2C)c1 8.31%
CCOC(=O)/C(C#N)=C/c1cc(C)n(-c2ccccc2)c1C 23.8%
Cc1cccc(NC(=O)c2sc(-c3ccccc3)nc2-c2ccc([N+](=O)[O-])cc2)c1 1.84%
CCCCNC(=O)C(c1ccc(OCC(=O)OC)c(C(=O)OC)c1)N(CCc1c[nH]c2ccccc12)C(=O)CCCCCN1C(=O)NC(c2ccc(-c3ccccc3)cc2)C(C(=O)OCc2ccccc2)=C1C (stereo not given) -3.99%
CC1=C(C(=O)Nc2ccccc2)C(c2cc(CN3CCOCC3)cs2)C2=C(CCCC2=O)N1 (stereo not given) -6.96%
COC(=O)C1(Cc2ccccc2)NC(c2ccccc2C)C2C(=O)N(c3ccc4c(c3)OCO4)C(=O)C21 (stereo not given) 1.42%
CCN(C(=O)COC(=O)/C=C/c1ccccc1)C1CCCCC1 -5.04%
Cc1cccc(N(Cc2ccccc2)C(=O)CCl)c1 30.1%
CC(C)(C)C(CN1CCCC1)OC(=O)c1ccccc1 (stereo not given) -1.59%
COc1ccc(OC)c(N=C2SCCCN2C(=O)c2ccc(N3C(=O)CCC3=O)cc2)c1 -7.4%
CCOc1ccc(CCNC(=O)c2nn(C)c3c2CS(=O)(=O)c2ccccc2-3)cc1 16.6%
Cc1cc(C)c2cc(CN(CCN(C)C)C(=O)Nc3ccccc3Cl)c(=O)[nH]c2c1 5.03%
Cc1ccc(C(=O)N2CCCC(Nc3ccc(F)cc3)C2)cc1C (stereo not given) 0.822%
Cc1ccc(-n2ncc3c(NCc4ccc5c(c4)OCO5)ncnc32)c(C)c1 26.2%
Nc1ccccc1SCC(=O)Nc1ccc2c(c1)OCCO2 -0.379%
CC(=O)c1ccc(NC(=O)c2cnn3ccccc23)cc1 5.6%
Cc1cc(/C([O-])=C(/C(=S)Nc2ccccc2)[n+]2ccccc2)c(C)n1-c1ccccc1 5.95%
NC(=O)COC(=O)c1cc(=O)[nH]c2ccccc12 -4.28%
COc1ccc(NC(=O)CN(C)CC(=O)Nc2ccc3c(c2)CCC3)cc1 -2.35%
CCO[C@@H]1OC(C(=O)NCc2ccccc2)=C[C@H](c2ccc3c(c2)OCO3)[C@H]1CCCO -7.04%
CC[n+]1c(/C=C/c2cc([N+](=O)[O-])ccc2O)ccc2ccccc21 14.5%
COc1ccc(N2CCN(S(=O)(=O)c3cc4c(cc3C)N(C(C)=O)CCO4)CC2)cc1 10.3%
COc1ccc(NC(=O)CCN2CCN(S(=O)(=O)c3ccc(OC)cc3)CC2)cc1 13.3%
Cc1cc(NC(=O)C2C3C(=O)N(Cc4ccc(Cl)cc4)C(C(=O)NC(C)(C)C)C34C=CC2(C)O4)no1 (stereo not given) -4.82%
COc1cc(OC)c(NC(=O)CN(C)S(=O)(=O)c2ccc3[nH]c(=O)oc3c2)cc1Cl -1.32%
O=C(CCl)Nc1ccccc1C(=O)c1ccccc1 1.46%
O=C(CCl)NC(Cc1ccccc1)c1ccccc1 (stereo not given) 4.64%
O=C1C2CCCN2c2ccc(S(=O)(=O)N3CCOCC3)cc2N1Cc1cccc(C(F)(F)F)c1 (stereo not given) 2.71%
O=C(CSc1nnc(CNC(=O)c2cccs2)o1)NCc1ccc(F)cc1 -4.17%
COCCNC(=O)CSC1=N/C(=C/c2ccc(Cl)c(Cl)c2)C(=O)N1c1ccccc1F 34.4%
CC(C)Sc1nc(SCC(=O)NCc2ccco2)c2c3c(sc2n1)COC(C)(C)C3 17.8%
CCOC(=O)N1CCN(C(=S)Nc2ccc(C)cc2C)CC1 -2.21%
CC1CCCN(S(=O)(=O)c2ccc(Br)s2)C1 (stereo not given) 1.88%
CN(C)c1ccc(/C=N/NC(=O)C2COc3ccccc3O2)o1 (stereo not given) 7.29%
Cc1ccc(Cl)cc1NC(=O)C1COc2ccccc2O1 (stereo not given) -0.666%
O=S(=O)(Cc1cc(Oc2ccccc2)nc(-c2ccccc2)n1)c1ccccc1 23.5%
O=C(O)C(=O)Nc1ccc(NC(=O)C(c2ccccc2)c2ccccc2)cc1 -4.7%
CCCS(=O)(=O)N1CCc2cc(OC)c(OC)cc2C1 -3.49%
Nc1ncnc2nc(N3CCN(C(=O)c4ccccc4)CC3)[nH]c12 -1.58%
O=C(CSC(=S)N1CCOCC1)Nc1nc(-c2ccccc2)c(-c2ccccc2)o1 -2.41%
Nc1nc(Cl)nc2c1ncn2C1CC(O)C(CO)O1 (stereo not given) 1.43%
CN1CCN(S(=O)(=O)c2cccc(C(=O)NCCC3=CCCCC3)c2)CC1 -0.832%
